In PubChem BioAssay (NCI) one finds growth data, which are given here for 26 compounds.

The panel holds about 83,000 compounds, 20% with a hit somewhere; the sample as a whole holds those more often.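 Percent growth is the endpoint: 0 to 100 indicates growth inhibition (40 means 60% inhibition), 0 means no net growth, and negative values indicate cell death.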 The source made the active and inactive calls. How the source made its calls: active means growth percent below 10; inactive means the rest.

In the assay the test system is HCT-116 colon. Briefly: NCI-60 one-dose screen, 48 h (100 = growth as untreated, 0 = no growth, -100 = all killed). To be noted: 10 µM unless noted.
Turning to `COc1cc(C(C)=C(c2ccc(OCCN(C)C)cc2)c2ccc(OCCN(C)C)cc2)ccc1F`, the growth is 107% (inactive).

In the case of `CN1CCN(CC#CCn2c3c(c4ccccc42)C[C@]2(C)[C@H]4CC=C5[C@@H]6CC(C)(C)CC[C@]6(C(=O)N6CCOCC6)CC[C@@]5(C)[C@]4(C)CC[C@H]2C3(C)C)CC1`, the growth was 22% (inactive).

`COc1cc(/C=C2/C(=O)Nc3ccc(Cl)cc32)ccc1OCc1ccc(Cl)cc1`: the growth is 47.9% (inactive).

`Cc1[nH]c(C(=O)Nc2ccccc2OCc2cccc(C(=O)NC3CCCNC3)c2)c(Cl)c1Cl` (stereo unspecified): the growth was -67% (active).

For `O=S(=O)(NCCCNc1nccc(-c2[nH]c(-c3ccccc3)nc2-c2ccc(F)c(O)c2)n1)c1ccccc1`, the growth was 77.9% (inactive).

As to `COc1ccc(Cn2cc(C#N)c(N)c2C(C)=O)cc1`, the growth is 108% (inactive).

Consider `CC(Nc1ncnc2ccc(-c3cnc4cnccn34)cc12)c1ccccc1` (stereo unspecified), for which the growth is 72.3% (inactive).

For `O=C(NCCNc1cc(-c2cn(-c3ccccc3)nc2-c2cccc(O)c2)ccn1)Nc1cc(C(F)(F)F)cc(C(F)(F)F)c1`, the growth was 89.5% (inactive).

As for `C#CCN(C)CCCOc1ccc(NC(=O)CCCCCCC(=O)NO)cc1Cl`, the growth is 2.96% (active).

`O=C(CSc1nnc(-c2ccc(Cl)cc2)n1-c1ccccc1)Nc1ccc(Cl)cc1`: the growth was 1.07% (active).

For `CN1CCN(Cc2ccc(/C=N/Nc3ccnc4cc(Cl)ccc34)cc2)CC1`, the growth was 37% (inactive).

Take `N#Cc1c(-c2cccs2)cc(-c2cnccn2)nc1SCC(=O)N/N=C/c1cccs1`: the growth was 0.402% (active).

For the compound `CCCCCCN1C=C/C(=C\C(=O)n2ccc3ccccc32)c2ccccc21`, the growth was 48.4% (inactive).

Take `CC(C)(C)Nc1nc2c(OCCc3ccccc3)cccn2c1-c1cccc(Oc2ccccc2)c1`: the growth was 4.13% (active).

Regarding `Cn1cc(-c2nnc(N)nc2-c2c[nH]c3ccc(F)cc23)c2cc(Br)ccc21`, the growth is 14.9% (inactive).

In the case of `CN1CCN(c2ccc(Nc3nc(NCCCNS(=O)(=O)c4cccc(F)c4)c4sccc4n3)cc2)CC1`, the growth was 11.1% (inactive).

`CNC(=O)c1cc(-c2ccc(NC(=S)Nc3cccc(C(F)(F)F)c3)cc2)nc2cccnc12`: the growth is 103% (inactive).

On to `NC(N)=NS(=O)(=O)c1ccc(N=Nc2c(N)nn(-c3ccc([N+](=O)[O-])cc3[N+](=O)[O-])c2N)cc1`, for which the growth is 101% (inactive).

Consider `N#Cc1c(-c2cccs2)cc(-c2cnccn2)nc1SCC(=O)N/N=C/c1ccncc1`, for which the growth was 101% (inactive).

Take `CCN(CC)c1ccc(/C=N/NC(=O)c2ccc(NS(C)(=O)=O)cc2)cc1`: the growth is 21.3% (inactive).

As for `CCCCCC[n+]1ccc(SCC(=O)n2ccc3ccccc32)c2ccccc21`, the growth is 73.2% (inactive).

For `O=C(/C=C/c1cccc(F)c1)c1cccc(OCCCOc2cccc(C(=O)/C=C/c3cccc(F)c3)c2)c1`, the growth is -80.3% (active).

Consider `NC(=O)n1c(=O)n(-c2cccc(C(F)(F)F)c2)c(=O)c2cc(-c3ccc(F)cc3F)ccc21`, for which the growth is 2.24% (active).

Turning to `CCCCCc1ccc(S(=O)(=O)Nc2cc(-c3csc(N)n3)ccc2OC)cc1`, the growth is 95.1% (inactive).

For the compound `COC(=O)c1cccc(NC2=CC(=O)C(C)=C(C)C2=O)c1`, the growth is 66.7% (inactive).

As to `O=C(/C=C/c1cccc(C(F)(F)F)c1)Nc1cccc(C(F)(F)F)c1`, the growth was 21% (inactive).
